GLS inh: blocks human kidney-isoform glutaminase activity | GLS enzymatic activity, qHTS titration | Potency, µM (highest dose often 45.5 µM), without a hit: at the top dose activity change, negative = inhibition, actives largely listed as inhibitors | actives 0.21% (n = 410,000) | AID 624170; also: % is scaled to controls: 0 for no effect and ±100 for the full control effect
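Glutamate formation by hKGA was monitored fluorometrically using coupled glutamate oxidase, HRP and Amplex Red. Substrate was added as 1 mM L-glutamine solution; incubation was 30 min at RT after an initial read.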
BAZ2B block: blocks human BAZ2B | Q9UIF8 | Potency, µM (series often up to 114 µM), for the others: at the highest dose activity change, negative = inhibition, actives largely listed as inhibitors | AlphaScreen BAZ2B-H3K14Ac peptide displacement | actives 4.4% (n = 360,000); also: % is scaled to controls: 0 for no effect and ±100 for the full control effect; nearly all actives have a fitted effect of over 60% in size
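AlphaScreen displacement: compounds (up to 110uM) incubated 30 min at room temperature with a preformed 50 nM BAZ2B/50 nM biotinylated H3K14Ac peptide complex in PBS pH 7.4 with Tween-20. Donor and acceptor beads at 10 ug/mL final added, 20 min light-protected before reading.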
JMJD2A Tudor inh: JMJD2A Tudor domain (human) inhibition; AlphaScreen JMJD2A-Tudor / H3K4me3 peptide binding; O75164; Potency, µM (series often up to 114 µM), for the others: at the top dose activity change, negative = inhibition, actives largely listed as inhibitors; actives 4.4% (n = 390,000); also: % is scaled to controls: 0 for no effect and ±100 for the full control effect; nearly all actives have a fitted effect of over 50% in size
Target sequence (O75164 whole entry, looked up, the tested form may be a part): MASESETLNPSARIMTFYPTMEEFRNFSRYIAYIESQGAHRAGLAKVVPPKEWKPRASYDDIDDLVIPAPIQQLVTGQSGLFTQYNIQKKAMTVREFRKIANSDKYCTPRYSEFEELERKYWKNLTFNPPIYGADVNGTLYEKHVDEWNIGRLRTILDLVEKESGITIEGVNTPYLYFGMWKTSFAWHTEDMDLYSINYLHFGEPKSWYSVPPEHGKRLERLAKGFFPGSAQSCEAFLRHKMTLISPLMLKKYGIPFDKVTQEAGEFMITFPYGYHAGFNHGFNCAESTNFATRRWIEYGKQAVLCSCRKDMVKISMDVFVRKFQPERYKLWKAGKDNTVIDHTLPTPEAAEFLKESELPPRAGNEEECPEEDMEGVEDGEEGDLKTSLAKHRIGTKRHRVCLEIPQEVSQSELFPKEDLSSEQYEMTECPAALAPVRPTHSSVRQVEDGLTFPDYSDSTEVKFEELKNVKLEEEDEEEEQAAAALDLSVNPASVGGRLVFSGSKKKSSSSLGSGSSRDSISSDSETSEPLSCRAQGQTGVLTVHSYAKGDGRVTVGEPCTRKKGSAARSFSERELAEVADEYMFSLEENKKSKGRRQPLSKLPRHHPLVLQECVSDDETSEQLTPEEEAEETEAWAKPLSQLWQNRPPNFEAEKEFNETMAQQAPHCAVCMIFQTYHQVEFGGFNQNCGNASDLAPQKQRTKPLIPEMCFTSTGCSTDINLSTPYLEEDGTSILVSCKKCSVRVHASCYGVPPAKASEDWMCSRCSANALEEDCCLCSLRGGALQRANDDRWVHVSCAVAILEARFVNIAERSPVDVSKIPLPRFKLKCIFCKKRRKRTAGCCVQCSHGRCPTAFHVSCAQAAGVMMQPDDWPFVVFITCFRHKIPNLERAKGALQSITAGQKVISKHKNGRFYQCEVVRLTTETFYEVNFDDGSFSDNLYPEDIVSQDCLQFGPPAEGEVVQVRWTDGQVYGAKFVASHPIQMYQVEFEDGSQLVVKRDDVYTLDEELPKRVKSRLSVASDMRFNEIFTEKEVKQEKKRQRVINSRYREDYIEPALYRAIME
HP1b binding inh: HP1-beta chromodomain-methylated histone interaction inhibition | P83916 | AlphaScreen HP1-beta / biotin-H3K9me3 peptide binding | Potency, µM (titrated, usually from 114 µM), inactives show top-dose activity change, negative = inhibition, hits mostly inhibitors | actives 0.56% (n = 390,000) | AID 540317; also: nearly all actives have a fitted effect of over 70% in size
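Compound inhibition of the preformed complex between 50 nM HP1-beta and 50 nM biotinylated H3K9me3 peptide was read by AlphaScreen. Buffer was PBS pH 7.4 with 0.01% Tween-20. Incubations ran 30 min at room temperature, with 10 ug/mL donor/acceptor beads.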
G9a inh: inhibitors of human histone lysine methyltransferase G9a; Q96KQ7; G9a H3K9 monomethylation, AlphaScreen, 2 h; Potency, µM (titrated, usually from 102 µM), for inactives: at the top dose activity, negative = inhibition, most hits filed as inhibitors; actives 8.8% (n = 350,000); AID 504332; also: % is scaled to controls: 0 for no effect and ±100 for the full control effect; nearly all actives have a fitted effect of over 75% in size
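G9a (20 nM) was preincubated 15 min with compound, then reacted 2 h at room temperature with 500 nM biotin-H3K9 peptide and 20 µM SAM. Monomethyl-H3K9 detected by AlphaScreen using anti-H3K9me1 antibody.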
Starred values were filed as active, the others as inactive; ? = inconclusive; / = no result shown; ! = not active in a repeat; [ ] = dose if it differs, or a comment. In the library only some 10% were active in any assay of this set; here they are far more common. Calls follow the shape of the dose curve; as a rule, active = well fitted curve in the direction sought with a large enough effect; inconclusive = small, poorly fitted or top-dose-only effect, or another doubt; inactive = no such curve, though single readings can be large; an effect the other way counts as inactive or inconclusive. Potency is read from the fitted curve at half-maximal effect.

SMILES | GLS inh | BAZ2B block | JMJD2A Tudor inh | HP1b binding inh | G9a inh
CCc1cc(C)cc(OCCNC(=O)c2cncc(Br)c2)c1 | -10% | 3% | -5% | 25% | -14%
O=[N+]([O-])c1ccc(O)c(/C=N/NC(=S)Nc2ccc(Cl)cc2Cl)c1 | -7% | 32µM* | 79µM* | -13% | /
COc1ccc(C(c2nnnn2C2CCCCC2)N2CCN(c3ccc(OC)cc3)CC2)cc1 (stereo not drawn) | -9% | 40µM* | ? | ? | ?
Oc1cccc(Nc2ncnc3c2oc2ccccc23)c1 | 3% | ? | -27% | 22% | 50µM*
COc1cc2c(cc1OC)CN(C(=O)/C=C/c1ccc([N+](=O)[O-])cc1)CC2 | 3% | ? | -29% | 0% | 50µM*
CCn1c(SCC(=O)Nc2ccccc2N2CCOCC2)nnc1-c1ccccc1 | -1% | 3% | -17% | 8% | -5%[12.7 µM]
Cc1cc(C)c2c(N)c(C(=O)c3ccccc3)sc2n1 | 7% | 8% | 8% | 82% | /
COc1cc2[nH]c(=S)n(C3CC3)c(=O)c2cc1OC | ? | -29% | -5% | 49% | 18µM*
O=C(Nc1ccc(-n2nncc2-c2ccco2)cc1)c1cccc(F)c1 | 7% | ? | -35% | -22% | 45µM*
Cc1ccc2c(=O)cc(CSc3ccccc3)[nH]c2c1C | 13% | 8% | -15% | 18%[57 µM] | 20%[59 µM]
COc1cccc(-n2c(Cn3nc(C(F)(F)F)cc3C)n[nH]c2=S)c1 | -7% | -16% | 56µM* | 34% | 8.9µM*
CCCCS(=O)c1c(O)c2ccccc2[nH]c1=O (stereo not drawn) | 14% | -7% | -13% | 29% | 32µM*
c1ccc(NCc2nc3ccccc3n2CCOc2ccccc2)cc1 | 10% | ? | -32% | -6% | ?
COc1ccc(OCCCCN(C)Cc2ccccc2)cc1 | 2% | 71µM* | 20µM* | ? | ?
CC(=O)NC(CCC(N)=O)C(=O)O (stereo not drawn) | -6% | / | / | / | /
COc1ccc([N+](=O)[O-])cc1NC(=O)/C=C/C(=O)O | 8% | -1% | -9% | 17% | 3%
CC(C)c1ccc(S(=O)(=O)N2CCN(C(=O)[C@@H]3CCCN3C(=O)c3cccs3)CC2)cc1 | 2% | -2% | -9% | 29% | 45µM*
O=C1C2C3C=CC(C3)C2C(=O)N1CN(Cc1ccccc1)CN1C(=O)C2C3C=CC(C3)C2C1=O (stereo not drawn) | -2% | 18% | -4% | 15% | -3%[59 µM]
CCn1cc(C(=O)NCc2ccc(F)cc2)c(=O)c2cc(S(=O)(=O)N(C)C)ccc21 | 6% | / | -17% | 17% | -34%[59 µM]
CCN(CC)C(=O)c1ccccc1NC(=O)c1cccc(S(=O)(=O)N2CCC(C)CC2)c1 | 4% | 6% | -8% | 15% | -7%[59 µM]
Oc1ccccc1CC=NC1CCCCC1 | -1% | / | -9% | 37% | /
S=C(c1ccc(-c2ccccc2)cc1)N1CCOCC1 | -7% | -1% | -25% | -11% | 40µM*
O=C(CSc1nc2c(c(=O)n1-c1ccccc1)SCC2)N1CCN(c2ccccc2)CC1 | -2% | -7% | ? | 3% | 45µM*
CC1CCN(S(=O)(=O)N2CCC(C(=O)NC(C)c3ccccc3)CC2)CC1 (stereo not drawn) | -8% | / | / | / | /
COc1ccc2c(c1)[nH]c1c(N3CCN(Cc4ccc5c(c4)OCO5)CC3)ncnc12 | 5% | 45µM* | ? | -27% | /
SMILES | GLS inh | BAZ2B block | JMJD2A Tudor inh | HP1b binding inh | G9a inh
CCN1CCN(C(=O)c2ccc(N3CC4CC(C3)c3cccc(=O)n3C4)c([N+](=O)[O-])c2)CC1 (stereo not drawn) | 0% | -14% | -18% | 18% | 56µM*
COC(=O)c1ccc(OCCOc2ccccc2)cc1 | 5% | 5% | 17% | 46% | 12%[12.7 µM]
CCC1CCCCN1S(=O)(=O)c1ccc(NC(=O)c2nc(SC)ncc2Cl)cc1 (stereo not drawn) | 4% | -18% | -17% | 24% | 4%[59 µM]
CCC(=O)c1ccc(OCC(O)CNC2CCCC2)cc1 (stereo not drawn) | 2% | -6% | -13% | 31% | ?
CC1CCCN(CCOCCOc2ccc(Cl)cc2Br)C1 (stereo not drawn) | 2% | ? | 2µM* | ? | ?
COc1cccc(CNCCNC(=O)c2ccco2)c1OC | -4% | 50µM* | ? | -18% | 11µM*
FC(F)Oc1ccc(NC(=S)Nn2cnnc2)cc1 | -6% | -9% | ? | -27% | 6.3µM*
CCCNC(=S)N1CCN(C)CC1 | 3% | 40µM* | 8.9µM* | ? | 10µM*
CC1CCN(S(=O)(=O)c2ccc3nc(NCc4ccc(F)cc4)ccc3c2)CC1 | 5% | -2% | 8% | 43% | ?
CCC(Sc1nc2ncnc(N)c2[nH]1)C(=O)O (stereo not drawn) | -8% | -23% | -6% | 35% | 40µM*
CCC1(c2ccccc2)NC(=O)N(CC(=O)NCc2ccc(F)cc2)C1=O (stereo not drawn) | -9% | 2% | -10% | -1% | 24%
COc1ccc(C(=O)/C=C/c2ccc(O)cc2)c2c1CC(O)C(C)(C)O2 (stereo not drawn) | 5% | / | ? | 50% | /
Cc1cc(C)c2c(CC(=O)Nc3ccc(S(=O)(=O)N4CCCC(C)C4)cc3)coc2c1 (stereo not drawn) | -1% | -33% | -23% | -3% | -30%[59 µM]
COc1cc(OC)c(C#N)c(S(=O)(=O)Cc2ccccc2)c1 | 8% | -39% | -17% | 15% | -6%[59 µM]
COc1ccccc1NC(=O)N1CCCC1 | 3% | 3% | -6% | 24% | -4%
CC1CCCN(C(=O)C2CCN(Cc3ccc4c(c3)OCO4)CC2)C1 (stereo not drawn) | 0% | -32% | 2.2µM* | -36% | 50µM*
CCN(Cc1ccccc1)C(=O)CCS(=O)(=O)c1ccc2c(c1)NC(=O)CO2 | 4% | -16% | -24% | -10% | 9%
O=C(Nc1ccc(-n2nncc2-c2ccccc2)cc1)c1cccc(F)c1 | 7% | -18% | -15% | 28% | 9%[59 µM]
c1ccc2oc(C3=NNC(=NC4CC4)SC3)cc2c1 | 18% | ? | ? | -12% | 11µM*
COCCCNC(=O)c1cccs1 | -7% | 12% | 1% | 74% | 7%
COc1ccc(C)cc1NC(=O)C1CCN(S(=O)(=O)c2ccc3[nH]c(=O)oc3c2)CC1 | 5% | -3% | -26% | -10% | -1%[59 µM]
O=C(O)[C@@H]1[C@H]2C[C@H]3c4[nH]c5ccccc5c4CCN3C[C@@H]2CC[C@@H]1O | ? | ? | 56µM* | -36% | ?
CCn1ncc(Br)c1C(=O)Nc1ccccc1OC | -6% | 9% | 56µM* | 27% | 6%
CCOC(=O)C1=C(C)Nc2ccccc2N=C1NC(=O)c1cc(C)on1 | 3% | -6% | -10% | 28% | 4%[12.7 µM]

Screening data deposited in PubChem by National Center for Advancing Translational Sciences (NCATS).
